Experimental data from PubChem BioAssay.
Values without a mark were called inactive. No rule for the calls is given here.

biological target: Pantothenate synthetase (Mycobacterium tuberculosis (strain ATCC 25618 / H37Rv)) (UniProt P9WIL5); experiment: Coupled enzyme confirmation of inhibitors against recombinant Mtb PanC (AID 375); settings: coupled enzyme assay; at 10 µM, stronger effect = higher value;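 also: 0% = full reaction with vehicle and 100% = no enzyme background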
Sequence (P9WIL5 whole entry, looked up): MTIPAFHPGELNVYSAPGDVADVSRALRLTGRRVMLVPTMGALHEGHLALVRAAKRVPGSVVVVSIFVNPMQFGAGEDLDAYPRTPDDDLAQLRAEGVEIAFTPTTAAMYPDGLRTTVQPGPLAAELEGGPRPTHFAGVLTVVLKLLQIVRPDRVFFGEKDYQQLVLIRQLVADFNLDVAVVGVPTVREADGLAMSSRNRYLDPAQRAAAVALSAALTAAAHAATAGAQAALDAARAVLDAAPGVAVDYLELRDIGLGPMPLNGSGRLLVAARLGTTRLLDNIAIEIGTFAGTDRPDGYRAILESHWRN

SMILES | inhibition [%]
COc1cc(NS(=O)(=O)N2CCCC2)cc(OC)c1OC | 0
Cc1ccc(CS(=O)(=O)Cc2ccc(C(=O)NCc3ccccn3)o2)cc1 | 0
O=C1CCN(C(=O)c2ccccc2)C2CCCCC12 (configuration not stated) | 0
CCN(CCCNC(=O)C1CCCN(S(=O)(=O)c2cnc[nH]2)C1)c1ccccc1 (configuration not stated) | 1
CC1CCCCN1CCNS(=O)(=O)c1ccc2c(c1)oc(=O)n2C (configuration not stated) | 0
Cc1c(NC(=O)C2CCCCN2S(=O)(=O)c2ccc(Cl)cc2)c(=O)n(-c2ccccc2)n1C (configuration not stated) | 0
Cc1cc(C)c(NC(=O)C2CSCCS2)c(C)c1 (configuration not stated) | 0
O=C(NCCCn1ccnc1)c1cnn2c1NC(c1ccccc1)CC2C(F)(F)F (configuration not stated) | 2
COc1ccc2cc([C@H](C)C(=O)O)ccc2c1 | 0
CS(=O)(=O)Nc1ccccc1C(=O)O | 0
CCn1c(SCC(=O)Nc2ccccc2N2CCCCC2)nc2c1c(=O)n(C)c(=O)n2C | 2
Cc1nnc(SCC2=C(C(=O)O)N3C(=O)[C@@H](NC(=O)Cn4cnnn4)[C@H]3SC2)s1 | 0
CC1(C)S[C@@H]2[C@H](NC(=O)[C@H](C(=O)O)c3ccsc3)C(=O)N2[C@H]1C(=O)O | 5
CC(C)CC(c1nnnn1C1CCCC1)N1CCN(c2ccccc2F)CC1 (configuration not stated) | 0
CC1=C(C(=O)N2CCCCC2)C2(CCC(C)CC2)OC1=O (configuration not stated) | 12
Cn1cnc2c1c(=O)n(Cc1cccc(Br)c1)c(=O)n2C | 1
COC(=O)c1ccc2c(=O)n(Cc3ccco3)c(SCC(=O)Nc3ccc(C)c(Cl)c3)nc2c1 | 2
c1ccn2c(SCc3ccc4c(c3)OCCO4)nnc2c1 | 1
CCC(=O)N1CCCc2cc(S(=O)(=O)N3CCCc4ccccc43)ccc21 | 4
COc1ccc(N2CCN(c3oc(COc4ccccc4)nc3C#N)CC2)cc1 | 0
c1cncc(-c2nc3c4ccccc4nc(N4CCC(N5CCCCC5)CC4)n3n2)c1 | 0
COc1ccc(C2CC(c3ccc(Cl)cc3Cl)Nc3nc(N)nn32)cc1 (configuration not stated) | 0
